From PubChem BioAssay (NCATS)
Results filed as inconclusive are left out. The source made the active and inactive calls. Calls come from the whole dose curve; as a rule, active = well fitted curve in the direction sought with a large enough effect; inconclusive = small, poorly fitted or top-dose-only effect, or another doubt; inactive = no such curve, though single readings can be large; an effect the other way counts as inactive or inconclusive.

Experiments:
[1] = qHTS assay for measurement of the activity of small molecule inhibitors on Zika virus induced Caspase-3 activity in human iPSC derived neural progenitor cells (hNPCs) (AID 1224857); note: nearly all actives have a fitted effect of over 65% in size; note: potency is the fitted concentration of half-maximal effect
Method in brief: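 After overnight (16–20 h) culture at 350 cells/well, hNPCs get compound, then ZIKV 2 FFU/cell one hour later. Six hours on, Caspase-Glo 3/7 is added and luminescence measured.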

[2] = qHTS assay for measurement of the activity of small molecule inhibitors on Zika virus induced Caspase-3 activity in human astrocytoma cells (AID 1224859)
Method in brief: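 Inhibition of Zika-induced caspase-3/7 activity: SNB-19 cells, 1 h compound pretreatment, ZIKV 2 FFU/cell for 6 h at 37 C, Caspase-Glo luminescence read-out.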

[3] = NS1 protein of Zika virus - qHTS assay to identify small molecule inhibitors in human HEK 293 cells (AID 1347053); note: series mostly up to about 46 µM; nearly all actives have a fitted effect of over 55% in size
Method in brief: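 Compound-treated (1 h pre-infection) HEK 293 cells infected with ZIKV MR766, MOI = 0.5; after 24 h at 37 C, NS1 read by TR-FRET; data normalized to uninfected and infected controls.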

[4] = qHTS of pediatric cancer cell lines to identify multiple opportunities for drug repurposing: Primary screen for DAOY cells (AID 1347090); note: nearly all actives have a fitted effect of over 55% in size; note: potency is the fitted concentration of half-maximal effect
Method in brief: (§1)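 Cell viability, CellTiter-Glo luminescence; 500-1,000 cells/well, 8- or 11-point titration, 48 h compound exposure at 37 degrees C, 5% CO2. Controls: DMSO neutral, bortezomib 2.3 µM final as positive.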

[5] = qHTS of pediatric cancer cell lines to identify multiple opportunities for drug repurposing: Primary screen for SJ-GBM2 cells (AID 1347091); note: potency is the fitted concentration of half-maximal effect
Method in brief: as §1

[6] = qHTS of pediatric cancer cell lines to identify multiple opportunities for drug repurposing: Primary screen for BT-37 cells (AID 1347094); note: potency is the fitted concentration of half-maximal effect
Method in brief: (§2)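 CRCs from 8- or 11-point titrations (lowest final 0.59 nM NPC, 0.78 nM MIPE). Cell viability: CellTiter-Glo after 48 h incubation, 15 min room-temperature development, luminescence imaging.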

[7] = qHTS of pediatric cancer cell lines to identify multiple opportunities for drug repurposing: Primary screen for NB-EBc1 cells (AID 1347095); note: potency is the fitted concentration of half-maximal effect
Method in brief: as §2

[8] = qHTS of pediatric cancer cell lines to identify multiple opportunities for drug repurposing: Primary screen for U-2 OS cells (AID 1347096); note: nearly all actives have a fitted effect of over 50% in size; note: potency is the fitted concentration of half-maximal effect
Method in brief: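 Cells (500-1,000/well) rested 5 h, then received compounds for 48 h; metabolically active cells were measured by CellTiter-Glo luminescence. Final concentrations spanned up to 46 µM (MIPE, 11-point) or 0.59 nM-46 µM (NPC, 8-point) in primary screens, 11-point in follow-ups.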

[9] = qHTS of pediatric cancer cell lines to identify multiple opportunities for drug repurposing: Primary screen for TC32 cells (AID 1347089); note: nearly all actives have a fitted effect of over 60% in size; note: potency is the fitted concentration of half-maximal effect
Method in brief: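 Measured quantity: luminescence from CellTiter-Glo, reflecting metabolically active TC32 cells following 48 h of compound. Curves came straight from multi-point titrations, with 8 or 11 points in primary and 11 in confirmatory screening.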

[10] = qHTS of pediatric cancer cell lines to identify multiple opportunities for drug repurposing: Primary screen for A673 cells (AID 1347092); note: nearly all actives have a fitted effect of over 45% in size; note: potency is the fitted concentration of half-maximal effect
Method in brief: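 Cells are plated, rested 5 h, dosed by pintool, incubated 48 h, then lysed with CellTiter-Glo and read by luminescence. DMSO is the neutral control; bortezomib at 2.3 uM final is the positive control.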

[11] = qHTS of pediatric cancer cell lines to identify multiple opportunities for drug repurposing: Primary screen for SK-N-MC cells (AID 1347093); note: potency is the fitted concentration of half-maximal effect
Method in brief: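 Metabolically active cells were quantified by ATP-dependent luminescence (CellTiter-Glo, 15 min at room temperature) following 48 h treatment. Cells had been plated at 500-1,000 per well and settled for 5 h beforehand.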

Measured: Potency

Cc1cc(O)c(C)c(C)c1O
not listed: [9] | [10] | [11]
inactive: all other assays above

CCOC(=O)C1=C(C)NC(C)=C(C(=O)OCC)C1c1ccccc1/C=C/C(=O)OC(C)(C)C
inactive: [1] | [2] | [9]

CC(C)C(=O)Nc1cccc(C(F)(F)F)c1
not listed: [9]
inactive: all other assays above

[O-][n+]1cccc(/C(Cl)=N/OC[C@@H](O)CN2CCCCC2)c1
not listed: [9]
inactive: all other assays above

CCOC(=O)[C@H](CCc1ccccc1)N[C@@H](C)C(=O)N(CC(=O)O)C1Cc2ccccc2C1
not listed: [9]
inactive: all other assays above

COc1c(C)c2c(c(O)c1C/C=C(\C)CCC(=O)OCCN1CCOCC1)C(=O)OC2
active: [9] 0.745 µM | [6] 0.347 µM | [7] 0.188 µM
inactive: [1] | [2] | [3]

CC(C)Cc1ccc(C(C)C(=O)OCc2ccccn2)cc1 (centres undefined)
not listed: [5] | [9] | [11]
inactive: all other assays above

CC(=O)Oc1ccc(C2(c3ccc(OC(C)=O)cc3)Oc3ccccc3NC2=O)cc1
active: [4] 13.3 µM | [10] 13.3 µM
inactive: [1] | [2] | [3]

O=C(O)C1CCC1
not listed: [9]
inactive: all other assays above

CN1CCC(N(Cc2cccs2)c2ccccc2)CC1
active: [11] 26.6 µM
inactive: [1] | [2] | [8]

CCCCCCCCCCCCCCCC[n+]1ccccc1
active: [4] 16.8 µM | [11] 5.31 µM | [6] 15.5 µM | [7] 18.8 µM | [8] 21.1 µM
inactive: [1] | [2]

N#Cc1cc(NC(=O)C(=O)O)c(Cl)c(NC(=O)C(=O)O)c1
not listed: [3]
inactive: all other assays above

CC(C)(C)C1CCC(CC2=C(O)c3ccccc3C(=O)C2=O)CC1 (centres undefined)
inactive: [1] | [2] | [9] | [8]
active: [4] 3.35 µM | [11] 5.31 µM

CCCCCCCCCCCCCC[N+](C)(C)C
active: [4] 10.6 µM | [5] 11.9 µM | [10] 2.11 µM | [11] 3.35 µM | [6] 15.5 µM | [7] 21.1 µM
inactive: [1] | [2]

CCCCCCCCCCCCCCCCCCNC(=O)OC1CCN(C(=O)OC[C@H](COC(=O)N(Cc2cccc[n+]2CC)C(=O)c2ccccc2OC)OC)CC1
active: [10] 8.41 µM | [11] 8.41 µM | [6] 21.9 µM
inactive: [1] | [2]

CC(C)(C)c1ccc(O)c(O)c1
inactive: [2]
active: [1] 35.5 µM | [4] 24.3 µM | [5] 30.6 µM | [10] 15.4 µM | [11] 6.86 µM | [7] 6.11 µM

CCOC(=O)C(O)c1ccccc1 (centres undefined)
not listed: [3] | [8] | [10]
inactive: all other assays above

CC[C@@]1(O)C(=O)OCc2c1cc1n(c2=O)Cc2c-1nc1ccccc1c2/C=N/OC(C)(C)C
active: [9] 0.0297 µM | [4] 0.106 µM | [5] 0.0266 µM | [10] 0.0335 µM | [11] 0.0211 µM | [6] 0.0309 µM | [7] 0.0211 µM
inactive: [1] | [2]

O=C1Cc2cc(Cl)ccc2N1
not listed: [3]
inactive: all other assays above

O=C(c1ccco1)N1CCNCC1
not listed: [3] | [7]
inactive: all other assays above

O=C1OC2(c3ccccc31)c1cc(I)c(O)c(I)c1Oc1c2cc(I)c(O)c1I
not listed: [3] | [5] | [11]
inactive: all other assays above

CC1(C)OC(=O)Nc2ccc(Br)cc21
not listed: [3] | [4] | [5]
inactive: all other assays above
